Data as given in PubChem BioAssay (NCATS).
Results filed as inconclusive are left out. A call without a number means that no potency is given here. Active and inactive are the calls of the source. Unless noted, the call rests on the fitted dose curve; in most records, active means well fitted curve in the direction sought with a large enough effect; inconclusive means small, poorly fitted or top-dose-only effect, or another doubt; inactive means no such curve, though single readings can be large; an effect the other way counts as inactive or inconclusive.

Key:
[1] = Counterscreen for APE1 Inhibitors: Fluorescent Dye Displacement Validation Assay (AID 1707)
Summary of the method: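 Assay buffer: Tris-HCl pH7.5 with 50mM NaCl, 2 mM MgCl2, 0.01% Tween-20. Dye 250 nM, duplex 50 nM final. Readout: decrease in ThO endpoint fluorescence, 480 nm excitation, 540 nm emission.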

[2] = qHTS for differential inhibitors of proliferation of Plasmodium falciparum line 7G8 (AID 1815);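 further: parasite growth measured after three days of incubation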; further: potency means the concentration at half of the fitted maximal effect
[3] = qHTS for differential inhibitors of proliferation of Plasmodium falciparum line GB4 (AID 1816); settings: Potency: Plasmodium falciparum GB4 proliferation inhibition;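 further: parasite growth measured after 72 h incubation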; further: potency means the concentration at half of the fitted maximal effect
[4] = qHTS for differential inhibitors of proliferation of Plasmodium falciparum line 3D7 (AID 1876); further: potency means the concentration at half of the fitted maximal effect
[5] = qHTS for differential inhibitors of proliferation of Plasmodium falciparum line D10 (AID 1877);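 further: parasites grown with compound for 72 h before DNA staining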; further: potency means the concentration at half of the fitted maximal effect
[6] = qHTS for differential inhibitors of proliferation of Plasmodium falciparum line Dd2 (AID 1882); settings: Potency: Plasmodium falciparum Dd2 proliferation inhibition; further: nearly all actives have a fitted effect of over 65% in size; further: potency means the concentration at half of the fitted maximal effect
Summary of the method: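 SYBR Green I DNA fluorescence read-out, ex 485/em 535 nm. Signals were normalized to 0.29 uM artemisinin and DMSO wells, then corrected using vehicle-only plates flanking each stack. Parasite growth ran 72 h in erythrocytes before lysis.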

[7] = qHTS for differential inhibitors of proliferation of Plasmodium falciparum line W2 (AID 1883); settings: Potency: Plasmodium falciparum W2 proliferation inhibition;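 further: parasites grown with compound for 72 h before lysis and staining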; further: potency means the concentration at half of the fitted maximal effect
[8] = qHTS for differential inhibitors of proliferation of Plasmodium falciparum line HB3 (AID 1886); settings: Potency: Plasmodium falciparum HB3 proliferation inhibition;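 further: parasites grown with compound for 72 h before SYBR Green readout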; further: potency means the concentration at half of the fitted maximal effect
[9] = molecular target: Ferritin light chain (Equus caballus) (UniProt P02791); assay: qHTS Validation Assay for Identification of Novel General Anesthetics (AID 2323); further: series mostly up to about 77 µM
Chain of Ferritin light chain (Equus caballus) (P02791 2-175 limits assumed): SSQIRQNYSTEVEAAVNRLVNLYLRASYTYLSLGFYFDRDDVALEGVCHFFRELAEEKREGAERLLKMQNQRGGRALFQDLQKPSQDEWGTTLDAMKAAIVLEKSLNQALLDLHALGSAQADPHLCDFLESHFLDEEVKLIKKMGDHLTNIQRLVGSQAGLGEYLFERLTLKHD
Summary of the method: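 Apoferritin from horse spleen (10 uM) was mixed with 1-aminoanthracene at 50% saturation in PBS, then compounds were added. After 10 min at room temperature, fluorescence was read (ex 380 nm, em 535 nm) and normalized to free-probe and complex controls.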

[10] = molecular target: ATP-dependent DNA helicase Q1 (Homo sapiens) (UniProt P46063); assay: qHTS Validation Assay for Inhibitors of RecQ-Like Dna Helicase 1 (RECQ1) (AID 2353)
Chain of ATP-dependent DNA helicase Q1 (Homo sapiens) (P46063 whole entry, looked up): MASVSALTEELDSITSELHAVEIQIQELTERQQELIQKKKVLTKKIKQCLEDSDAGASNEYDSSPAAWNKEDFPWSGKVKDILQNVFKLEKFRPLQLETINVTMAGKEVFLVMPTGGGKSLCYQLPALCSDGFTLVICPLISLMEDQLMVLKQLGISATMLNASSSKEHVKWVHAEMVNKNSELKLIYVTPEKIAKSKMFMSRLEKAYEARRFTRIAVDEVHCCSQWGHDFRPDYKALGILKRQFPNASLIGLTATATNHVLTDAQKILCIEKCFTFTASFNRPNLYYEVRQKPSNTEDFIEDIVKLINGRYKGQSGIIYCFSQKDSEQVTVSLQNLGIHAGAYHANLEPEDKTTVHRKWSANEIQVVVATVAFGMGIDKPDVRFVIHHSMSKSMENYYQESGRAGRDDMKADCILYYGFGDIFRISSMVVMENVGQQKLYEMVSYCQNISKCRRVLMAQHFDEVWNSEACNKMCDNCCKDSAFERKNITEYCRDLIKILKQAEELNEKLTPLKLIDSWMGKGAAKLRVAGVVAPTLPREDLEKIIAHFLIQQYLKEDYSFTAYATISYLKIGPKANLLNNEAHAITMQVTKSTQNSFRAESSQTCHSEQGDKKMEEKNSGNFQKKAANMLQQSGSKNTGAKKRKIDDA
Summary of the method: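 50 nM RECQ1T1 preincubated 15 min with compound in Tris pH 8.0 buffer with MgCl2, DTT, Tween-20 and 2.5 ug/ml poly(dI-dC); started with 200 nM TAMRA/BHQ-2 forked duplex and 2 mM ATP. Unwinding read as fluorescence (525/598 nm), two reads 2 h apart.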

[11] = molecular target: RecQ-like DNA helicase BLM (Homo sapiens) (UniProt P54132); assay: qHTS Validation Assay for Inhibitors of Bloom's syndrome helicase (BLM) (AID 2364)
Chain of RecQ-like DNA helicase BLM (Homo sapiens) (P54132 whole entry, looked up): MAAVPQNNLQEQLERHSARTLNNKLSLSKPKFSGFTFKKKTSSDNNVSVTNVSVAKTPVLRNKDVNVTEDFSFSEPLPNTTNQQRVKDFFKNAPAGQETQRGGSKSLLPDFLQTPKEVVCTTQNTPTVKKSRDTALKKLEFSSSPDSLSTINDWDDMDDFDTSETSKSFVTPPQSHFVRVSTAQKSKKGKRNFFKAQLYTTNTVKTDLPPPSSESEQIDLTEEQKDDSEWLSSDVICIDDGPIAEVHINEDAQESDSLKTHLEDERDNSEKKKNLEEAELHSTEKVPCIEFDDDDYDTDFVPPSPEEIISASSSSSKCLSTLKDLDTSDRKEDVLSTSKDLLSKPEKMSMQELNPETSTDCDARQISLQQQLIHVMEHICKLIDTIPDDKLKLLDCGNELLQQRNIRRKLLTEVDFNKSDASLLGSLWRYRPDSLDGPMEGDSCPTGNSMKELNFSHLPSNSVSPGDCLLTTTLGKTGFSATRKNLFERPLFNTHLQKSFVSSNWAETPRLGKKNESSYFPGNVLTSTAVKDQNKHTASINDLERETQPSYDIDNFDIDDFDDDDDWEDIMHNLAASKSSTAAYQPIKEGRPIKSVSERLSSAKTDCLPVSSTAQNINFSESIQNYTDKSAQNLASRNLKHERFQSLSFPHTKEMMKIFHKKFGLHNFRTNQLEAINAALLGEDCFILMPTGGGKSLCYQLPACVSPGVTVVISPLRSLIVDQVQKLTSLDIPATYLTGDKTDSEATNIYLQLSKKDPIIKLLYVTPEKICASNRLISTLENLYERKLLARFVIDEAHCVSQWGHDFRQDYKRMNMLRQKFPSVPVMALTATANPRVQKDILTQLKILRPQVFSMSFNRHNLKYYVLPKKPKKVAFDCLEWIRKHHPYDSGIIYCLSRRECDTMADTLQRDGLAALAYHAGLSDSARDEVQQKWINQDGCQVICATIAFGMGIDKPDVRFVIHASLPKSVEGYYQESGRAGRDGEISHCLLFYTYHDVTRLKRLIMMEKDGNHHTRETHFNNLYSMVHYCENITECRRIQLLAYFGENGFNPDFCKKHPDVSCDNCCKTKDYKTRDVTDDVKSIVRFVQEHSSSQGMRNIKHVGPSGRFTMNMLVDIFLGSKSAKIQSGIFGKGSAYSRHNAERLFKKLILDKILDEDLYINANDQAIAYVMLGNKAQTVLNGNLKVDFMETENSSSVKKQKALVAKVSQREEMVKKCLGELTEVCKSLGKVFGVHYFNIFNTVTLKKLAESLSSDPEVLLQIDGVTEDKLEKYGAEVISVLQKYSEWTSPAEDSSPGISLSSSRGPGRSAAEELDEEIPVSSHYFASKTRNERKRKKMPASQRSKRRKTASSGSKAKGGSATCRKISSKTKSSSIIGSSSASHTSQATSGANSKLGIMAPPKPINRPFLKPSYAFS
Summary of the method: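 Forked 20-bp duplex substrate (200 nM, TAMRA/BHQ-2) plus 2 mM ATP added after 15 min compound preincubation with 50 nM enzyme, pH 8.0, poly(dI-dC) 2.5 ug/ml. Strand separation followed by fluorescence (525/598 nm) over 2 h, normalized to enzyme-free and DMSO controls.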

[12] = Cytometric Cell-Based qHTS for Inhibitors of the mTORC1 Signaling Pathway in MEF (Tsc2-/-, p53-/-) Cells (AID 2660);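 further: Tsc2 and p53 null MEFs carrying empty vector with compound for 24 h; percent of cells above a phospho-rpS6 to PI ratio cutoff in each well; series mostly up to about 38 µM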
Summary of the method: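 Cells are plated, treated with compound for 24 hrs at 37 degree Celsius, then fixed, blocked and immunostained for phospho-rpS6 Ser235/236. Propidium iodide counterstain follows. Per-well % positive cells is derived from the PI-normalized phospho-S6 signal.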

[13] = High Content Imaging Cell-Based qHTS for Inhibitors of the mTORC1 Signaling Pathway in MEF (Tsc2-/-, p53-/-) Cells (AID 2666);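 further: percent of cells scored positive for phospho-rpS6 Ser235/236 immunostaining by imaging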
Summary of the method: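 Cells were plated, dosed with compound after 24 hrs, and incubated another 24 hrs at 37 degree Celsius. Fixed cells were immunostained for phospho-rpS6 Ser235/236 and counterstained, and the normalized signal was scored as % active cells against rapamycin and DMSO controls.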

[14] = High Content Imaging Cell-Based qHTS for Inhibitors of the mTORC1 Signaling Pathway in MEF Cells (AID 2667);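 further: Tsc2-/- p53-/- MEFs stably re-expressing wild-type Tsc2 exposed 24 h; series mostly up to about 38 µM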
Summary of the method: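 Immunofluorescence for rpS6 phosphorylation in MEFs of Tsc2-/-, p53-/- background rescued with WT Tsc2. Compound exposure lasted 24 hrs. Inhibition was scored against rapamycin-treated control wells.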

[15] = Cytometry Cell-Based qHTS for Inhibitors of the mTORC1 Signaling Pathway in MEF cells (AID 2668);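 further: Tsc2-/- p53-/- mouse embryonic fibroblasts stably re-expressing wild-type Tsc2; percent cells positive for phospho-rpS6 Ser235/236 relative to propidium iodide stain; series mostly up to about 38 µM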
Summary of the method: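 Pathway inhibition in WT Tsc2-rescued Tsc2-/-, p53-/- MEFs is measured as the Alexa-488 phospho-rpS6 to propidium iodide intensity ratio after 24 hrs of compound at 37 degree Celsius. PI-stained cell number gives viability.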

[16] = qHTS Assay for Identification of Small Molecule Inducers of Hypoxia Response (AID 2120; active means well fitted curve in the direction sought with a large enough effect in the signal ratio, with a control signal flat, not every such curve was filed as active; the % refers to the signal ratio)
Summary of the method: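 HRE-beta-lactamase reporter in CellSensor HRE-bla ME-180 cells, 2500 cells/well in Opti-MEM with 0.5% dialyzed FBS; compounds tested as titration series, 17 h at 37 degrees C. CCF4 substrate 2.5 h at room temperature; AC50 from 460/530 nm ratio.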

[17] = molecular target: Ubiquitin carboxyl-terminal hydrolase 2 (Homo sapiens) (UniProt O75604); assay: qHTS Validation Assay for Inhibitors of Ubiquitin-specific Protease USP2a Using CHOP2 as the Reporter (AID 463106)
Chain of Ubiquitin carboxyl-terminal hydrolase 2 (Homo sapiens) (O75604 whole entry, looked up): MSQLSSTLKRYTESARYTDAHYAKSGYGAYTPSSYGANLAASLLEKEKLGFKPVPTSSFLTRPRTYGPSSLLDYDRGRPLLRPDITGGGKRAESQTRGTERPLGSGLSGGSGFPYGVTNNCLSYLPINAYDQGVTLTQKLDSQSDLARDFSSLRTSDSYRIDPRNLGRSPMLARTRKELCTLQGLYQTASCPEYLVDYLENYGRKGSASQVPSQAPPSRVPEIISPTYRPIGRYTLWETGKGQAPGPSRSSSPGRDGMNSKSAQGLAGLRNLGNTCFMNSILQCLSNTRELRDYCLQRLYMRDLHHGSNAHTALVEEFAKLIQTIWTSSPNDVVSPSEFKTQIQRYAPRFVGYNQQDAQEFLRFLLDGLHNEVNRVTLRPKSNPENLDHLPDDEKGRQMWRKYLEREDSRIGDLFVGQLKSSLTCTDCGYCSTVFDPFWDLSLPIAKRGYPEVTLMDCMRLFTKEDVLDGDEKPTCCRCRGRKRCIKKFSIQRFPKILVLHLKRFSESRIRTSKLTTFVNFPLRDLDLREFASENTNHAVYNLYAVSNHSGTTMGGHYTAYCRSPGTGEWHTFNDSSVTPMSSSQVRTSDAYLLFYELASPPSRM
Summary of the method: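 10nM USP2 core + cpd, 30min RT; add 25nM Ub-CHOP2/25nM substrate; 60min RT; FI 485/531nm. Buffer Tris pH 8.0, CaCl2, BME, CHAPS. Norm. to NEM = 100% inhibition; time-zero read flags fluorescent artifacts.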

[18] = Validation screen for small molecules that induce DNA re-replication in MCF 10A normal breast cells (AID 463097); further: nearly all actives have a fitted effect of over 60% in size; further: potency means the concentration at half of the fitted maximal effect
Summary of the method: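 DNA re-replication was detected as a rise in nuclei with elevated Hoechst fluorescence after a 48 hr compound exposure of MCF 10A cells at 37 C.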

[19] = molecular target: Endonuclease 4 (Escherichia coli (strain K12)) (UniProt P0A6C1); assay: Counterscreen for APE1 Inhibitors: qHTS Validation Assay for Inhibitors of Endonuclease IV (AID 1708)
Summary of the method: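 Enzymatic AP-site incision assay using a double-stranded THF substrate labelled with TAMRA and BHQ-2; released fluorescence signals activity. Enzyme 2 nM, substrate 50 nM, 15 min compound preincubation.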

Row | SMILES | outcome [1] | Potency [2] | Potency [3] | Potency [4] | Potency [5] | Potency [6] | Potency [7] | Potency [8] | outcome [9] | Potency [10] | Potency [11] | outcome [12] | Potency [13] | Potency [14] | Potency [15] | outcome [16] | outcome [17] | Potency [18] | Potency [19]
1 | CCCN(CCC)C(=O)C(CCC(=O)O)NC(=O)c1ccccc1 (configuration not stated) | inactive | inactive | inactive | inactive | inactive | inactive | inactive | inactive | inactive | inactive | inactive | inactive | inactive | inactive | inactive | – | – | – | –
2 | NC(=Nc1ccccc1)Nc1ccccc1 | – | – | – | – | – | – | – | – | – | – | – | – | – | – | – | inactive | – | – | –
3 | NC(=O)c1cn(Cc2c(F)cccc2F)nn1 | – | – | – | – | – | – | – | – | – | – | – | inactive | inactive | inactive | inactive | – | inactive | – | –
4 | COc1cc(C(=O)OCCCN2CCCN(CCCOC(=O)c3cc(OC)c(OC)c(OC)c3)CC2)cc(OC)c1OC | inactive | 5010 nM (active) | 6310 nM (active) | 3160 nM (active) | 10000 nM (active) | 7080 nM (active) | 3550 nM (active) | 8910 nM (active) | inactive | inactive | inactive | inactive | inactive | – | – | – | – | – | –
5 | COC(=O)C1=C(C)NC(C)=C(C(=O)OC(C)(C)CN(C)CCC(c2ccccc2)c2ccccc2)C1c1cccc([N+](=O)[O-])c1 (configuration not stated) | – | – | – | – | – | – | – | – | – | – | – | – | inactive | – | – | – | – | – | –
6 | COC(=O)[C@H]1[C@H]2C[C@@H]3c4[nH]c5cc(OC)ccc5c4CCN3C[C@H]2C[C@@H](OC(=O)c2cc(OC)c(OC)c(OC)c2)[C@@H]1OC | inactive | 282 nM (active) | 2000 nM (active) | 1780 nM (active) | 2820 nM (active) | 2240 nM (active) | 891 nM (active) | 1260 nM (active) | inactive | inactive | – | inactive | inactive | inactive | inactive | – | – | 11200 nM (active) | –
7 | CCN(CC)CCNC(=O)c1cc(S(C)(=O)=O)ccc1OC | inactive | inactive | inactive | inactive | inactive | inactive | inactive | inactive | inactive | inactive | – | inactive | inactive | inactive | inactive | – | inactive | inactive | –
8 | CC(C)(Oc1ccc(CCNC(=O)c2ccc(Cl)cc2)cc1)C(=O)O | – | – | – | – | – | – | – | – | – | – | – | inactive | inactive | inactive | inactive | – | inactive | – | –
9 | O=C(O)CN(CCN(CC(=O)O)CC(=O)O)CCN(CC(=O)O)CC(=O)O | inactive | – | – | inactive | inactive | inactive | inactive | inactive | inactive | inactive | – | inactive | inactive | inactive | inactive | – | inactive | – | –
